Compound activity (PubChem BioAssay)
Granule exo inh: blocks lytic granule exocytosis. TALL-104 LAMP-1 surface exposure, flow cytometry; cells stimulated with thapsigargin and PMA. inhibition, % at 10 µM. 0.66% of 360,000 active. AID 651702;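 active means inhibition above about 55%, limit read from the data; inconclusive means no clear call, values can overlap the other calls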
ALR H2O2 inh: human ALR oxidase inhibition via reduced H2O2; P55789; purified ALR, DTT oxidation, H2O2 HRP-luminol luminescence; inhibition, % (concentration not given with the values); 3.8% of 290,000 active;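 active means mean replicate inhibition above about 79%, with every replicate also reaching it, limit read from the data; inconclusive means only one of the two criteria met; inactive means mean below limit and not every replicate reaching it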
Target sequence (P55789 whole entry, looked up): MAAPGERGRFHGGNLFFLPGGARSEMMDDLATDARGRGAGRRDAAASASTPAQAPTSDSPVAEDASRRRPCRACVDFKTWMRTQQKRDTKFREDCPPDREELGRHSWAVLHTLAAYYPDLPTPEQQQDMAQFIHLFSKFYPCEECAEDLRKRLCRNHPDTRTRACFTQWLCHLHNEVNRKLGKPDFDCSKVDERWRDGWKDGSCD
JMJD2C inh: inhibitors of human GASC-1 (JMJD2C) demethylase; Q9H3R0; 0.069% of 330,000 active; GST-JMJD2C(1-420) H3K9me3 demethylation, DELFIA europium; AID 2099; inhibition, % at 2.35 µM;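 active means more than half of a compound's replicate wells show inhibition beyond 50%, single wells judged on their own value; inconclusive means some, but no more than half, of replicates pass 50% inhibition; inactive means no replicate passes 50% inhibition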;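 further: signal counts dimethyl H3K9 product captured on neutravidin plate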
Target sequence (Q9H3R0 1-420 limits assumed): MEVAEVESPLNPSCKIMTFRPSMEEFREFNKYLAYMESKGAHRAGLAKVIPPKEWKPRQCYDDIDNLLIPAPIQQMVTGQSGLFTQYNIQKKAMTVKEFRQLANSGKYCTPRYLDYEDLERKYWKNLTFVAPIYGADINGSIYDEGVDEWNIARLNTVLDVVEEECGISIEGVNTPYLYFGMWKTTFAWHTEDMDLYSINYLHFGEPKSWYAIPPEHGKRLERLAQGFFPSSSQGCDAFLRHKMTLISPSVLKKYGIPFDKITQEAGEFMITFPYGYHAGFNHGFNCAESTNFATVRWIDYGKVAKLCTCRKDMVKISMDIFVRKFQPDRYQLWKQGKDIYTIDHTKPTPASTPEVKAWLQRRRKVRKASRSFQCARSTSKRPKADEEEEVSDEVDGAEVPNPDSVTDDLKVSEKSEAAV
SMARCA2 act: activators of SMARCA2 function | MG213 cells, MMTV-luciferase reporter, dexamethasone, overnight | activation, % at 9.1 µM | 1% of 370,000 active | AID 652017; in the data active means activation above about 7.8%
MIN6 prolif: inducers of beta-cell replication in MIN6 cells | MIN6 cells proliferation, ATPlite luminescence, 48 h; cells starved in 0.2% serum; 100% = growth in 10% serum | proliferation, % at 10 µM | 0.29% of 330,000 active;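 active means compounds whose signal lies at least 3.5 SD above the mean of all wells on their plate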
M18AAP inhibitor: PfM18AAP enzyme inhibition; AID 1822; recombinant PfM18AAP, H-Glu-NHMec fluorogenic cleavage; inhibition, % at 7.35 µM; 1.2% of 290,000 active;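 active means inhibition above the campaign mean inhibition over all tested compounds plus 3 SD, cut at about 28% in these data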
SMARCA2 act conf: SMARCA2 activation, confirmation screen | shares compounds with SMARCA2 act | MG213 cells, MMTV-luciferase with dexamethasone, luminescence, overnight; MG213 cells expressing E1A, Rb sequestered; DMSO wells 0%, reference activator 100% | activation, % at 9.1 µM | 30% of 3,500 active | AID 652260;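 active means activation above its plate's cutoff, the mean activation of tested wells plus 3 SD, cut at about 7.9% in these data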
GAL4-VP16 Luc: GAL4-VP16 reporter activation counter-screen; shares compounds with SMARCA2 act; activation, % at 9.1 µM; 41% of 3,500 active; HEK293 GAL4-VP16 pG5luc reporter, luciferase luminescence; scaled: DMSO wells 0%, SAHA wells 100%;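 active means activation above the solvent-only control well mean plus 3 SD, averaged across control plates, cut at about 5.2% in these data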
Large screens that a line does not name were inactive (follow-up assays come after a bar, where shown). The list is not random: actives were taken first. Their share in the collection is about 5.4%.

COC(=O)[C@]12C[C@H](CC(=O)NCCC(C)C)C(=O)N(Cc3cccc4ccccc34)C1=C[C@H](C(C)(C)C)O[C@@H]2C	none (no result: Granule exo inh, ALR H2O2 inh, JMJD2C inh, MIN6 prolif, M18AAP inhibitor)
CS(=O)(=O)c1ccc(C(=O)OCC(=O)NCc2cccs2)cc1[N+](=O)[O-]	SMARCA2 act 11.9 (no result: M18AAP inhibitor) | SMARCA2 act conf inactive | GAL4-VP16 Luc inactive
O=C(NCc1ccccc1Cl)c1cc(=O)[nH]c2ccccc12	SMARCA2 act 8.4 | SMARCA2 act conf inactive | GAL4-VP16 Luc inactive
CCOc1cccc(C=Nc2cc(C)cc(C)c2O)c1O	SMARCA2 act 12 | SMARCA2 act conf inactive | GAL4-VP16 Luc inactive
O=C(Nc1ccccc1N1CCOCC1)c1cc(F)cc(F)c1	none (no result: ALR H2O2 inh)
CCCCCCCCNc1nc(Cl)nc(NCc2ccco2)n1	SMARCA2 act 11 (no result: ALR H2O2 inh) | SMARCA2 act conf inactive | GAL4-VP16 Luc inactive
COc1cccc2cc(C(=O)OCC(=O)NCc3ccc4c(c3)OCO4)c(=O)oc12	SMARCA2 act 10.8 (no result: ALR H2O2 inh) | SMARCA2 act conf inactive | GAL4-VP16 Luc inactive
C[C@@H]1CCN(C2CC2)S(=O)(=O)c2ccc(N3CC[C@H](N(C)C)C3)cc2O1	none (no result: Granule exo inh, ALR H2O2 inh, JMJD2C inh, MIN6 prolif, M18AAP inhibitor)
COc1ccc(C(=O)OCC(=O)Nc2ccc(F)c(F)c2F)cc1OC	SMARCA2 act 10.1 | SMARCA2 act conf inactive | GAL4-VP16 Luc inactive
Cc1cccc(-c2cnn(-c3ccccc3)c2N)c1	none
O=C(NN=Cc1c(O)ccc2ccccc12)c1ccncc1	none (no result: ALR H2O2 inh, JMJD2C inh, MIN6 prolif, M18AAP inhibitor)
CCc1ccccc1NC(=O)C1CCC(=O)N(c2ccc(OC)cc2)C1c1ccc(OC)cc1 (stereo unspecified)	SMARCA2 act 9.6 (no result: Granule exo inh, ALR H2O2 inh, JMJD2C inh, MIN6 prolif, M18AAP inhibitor) | SMARCA2 act conf inactive | GAL4-VP16 Luc inactive
COc1cc(F)ccc1-c1csc(C(NC(C)=O)c2cccc(F)c2)n1 (stereo unspecified)	SMARCA2 act 10 (no result: ALR H2O2 inh, JMJD2C inh, MIN6 prolif, M18AAP inhibitor) | SMARCA2 act conf inactive | GAL4-VP16 Luc inactive
COc1ccc(-c2nnc(-c3ccc(N(C)C)cc3)o2)cc1	SMARCA2 act 16 (no result: ALR H2O2 inh) | SMARCA2 act conf 12 | GAL4-VP16 Luc inactive
Cn1c(CN2CCOCC2)nnc1SCC(=O)NCCc1ccccc1	SMARCA2 act 8.2 (no result: ALR H2O2 inh) | SMARCA2 act conf inactive | GAL4-VP16 Luc inactive
Cc1cc2c(nc1C)CCCN2Cc1ccccc1C(F)(F)F	none (no result: Granule exo inh, ALR H2O2 inh, JMJD2C inh, MIN6 prolif, M18AAP inhibitor)
CC(C)(C)OC(=O)/C=C/[C@@H](CC1CCCC1)Sc1ccc(C(C)(C)C)cc1	none (no result: Granule exo inh, ALR H2O2 inh, JMJD2C inh, MIN6 prolif, M18AAP inhibitor)
Cc1cccc(-c2noc(CCc3ccccc3)n2)c1	SMARCA2 act 11 (no result: ALR H2O2 inh) | SMARCA2 act conf inactive | GAL4-VP16 Luc 6.7
COc1ccc(CCNC(=S)Nc2cccc(C)c2)cc1	none (no result: SMARCA2 act)
CCCCc1c(O)nc(SCC(=O)NC(C)(C)C)n(-c2ccccc2C)c1=O	none
CC(C)C(=O)Nc1cccc(S(=O)(=O)NC2=NCCC2)c1	none (no result: ALR H2O2 inh, JMJD2C inh, MIN6 prolif, M18AAP inhibitor)
COc1ccc(CC(/C=C/c2ccc(F)cc2)c2ccccc2)cc1 (stereo unspecified)	none (no result: Granule exo inh, ALR H2O2 inh, JMJD2C inh, MIN6 prolif, M18AAP inhibitor)
Oc1ccccc1C1=NCCNC(C(F)(F)F)=C1	none
COc1cc(C2NC(=O)c3ccccc3O2)cc(OC)c1OC (stereo unspecified)	none (no result: ALR H2O2 inh)
Cc1ccc(CNC(=O)CCS(=O)(=O)c2ccc(C)cc2)cc1	SMARCA2 act 10 | SMARCA2 act conf inactive | GAL4-VP16 Luc inactive
C=CCN1C(=O)c2[nH]nc(-c3ccccc3)c2C1c1ccc(C)cc1 (stereo unspecified)	none (no result: Granule exo inh, ALR H2O2 inh, JMJD2C inh, MIN6 prolif, M18AAP inhibitor)
O=C(c1ccco1)N1CCN(Cc2c(F)cccc2Cl)CC1	SMARCA2 act 8.8 | SMARCA2 act conf inactive | GAL4-VP16 Luc 7.9
COc1ccccc1NC(=O)C(=O)/C=C(\O)c1ccccc1	SMARCA2 act 10 | SMARCA2 act conf inactive | GAL4-VP16 Luc inactive
CCN(CC)CCNC(=O)C(Cl)=C1C(Cl)=C(Cl)C(Cl)=C1Cl	SMARCA2 act 10 (no result: ALR H2O2 inh, JMJD2C inh, MIN6 prolif, M18AAP inhibitor) | SMARCA2 act conf 21 | GAL4-VP16 Luc inactive
COc1ccc(-c2cc(C(=O)Nc3ccc(NC(C)=O)cc3)[nH]n2)c(C)c1	SMARCA2 act 9.6 (no result: ALR H2O2 inh, JMJD2C inh, MIN6 prolif, M18AAP inhibitor) | SMARCA2 act conf inactive | GAL4-VP16 Luc inactive
O=C(O)c1ccc([N+](=O)[O-])nc1	none (no result: ALR H2O2 inh, JMJD2C inh, MIN6 prolif, M18AAP inhibitor)
Cc1nc(SCC(=O)N2CCc3ccccc32)n[nH]1	SMARCA2 act 8.7 | SMARCA2 act conf 8.6 | GAL4-VP16 Luc inactive
COc1cccc(C(=O)NCCC2=CCCCC2)c1	SMARCA2 act 12 | SMARCA2 act conf inactive | GAL4-VP16 Luc 18
Cc1ccc(/C=C/c2nc3ccccc3c(=O)[nH]2)cc1	SMARCA2 act 8.7 (no result: ALR H2O2 inh) | SMARCA2 act conf 9.6 | GAL4-VP16 Luc 5.8
O=[N+]([O-])c1ccccc1Nc1nc(-c2cccnc2)cs1	SMARCA2 act 9.2 | SMARCA2 act conf 9.6 | GAL4-VP16 Luc 7.7
Cc1cccc(NCc2n[nH]c(=S)n2-c2ccccc2)c1	none
COC(=O)C1=C(C)N(Cc2ccc(C(F)(F)F)cc2)C(=NCc2ccc(C(F)(F)F)cc2)NC1c1ccc(F)cc1 (stereo unspecified)	none (no result: Granule exo inh, ALR H2O2 inh, JMJD2C inh, MIN6 prolif, M18AAP inhibitor)
Cc1ccnc(NC(=O)Cn2cc([N+](=O)[O-])cn2)c1	SMARCA2 act 16 | SMARCA2 act conf inactive | GAL4-VP16 Luc 5.8
Nc1nc(-c2ccc(Cl)cc2)cs1	SMARCA2 act 9.1 (no result: Granule exo inh, ALR H2O2 inh, JMJD2C inh, MIN6 prolif, M18AAP inhibitor) | SMARCA2 act conf inactive | GAL4-VP16 Luc inactive
CCOC(=O)COc1c(OC)cc(Cl)cc1C1Nc2ccccc2C(=O)N1c1cccc(C)c1 (stereo unspecified)	none
CC(C)C(=O)Nc1ccc(C(=O)N/N=C/c2cc(Br)cc(Br)c2O)cc1	SMARCA2 act 11 | SMARCA2 act conf inactive | GAL4-VP16 Luc inactive
N=c1n(CC(=O)c2cccs2)c2ccccc2n1Cc1ccccc1	none
Nc1c(C(=O)NCc2ccccc2)sc2nc(N3CCOCC3)c3c(c12)CCCC3	none
CCN(CC)c1ccc(C=N/C(C#N)=C(\N)C#N)cc1	ALR H2O2 inh inconclusive, SMARCA2 act 8.8 | SMARCA2 act conf inactive | GAL4-VP16 Luc 7.5
O=C(Cc1ccccc1F)Nc1ccc2c(c1)CCC2	SMARCA2 act 11.5 | SMARCA2 act conf inactive | GAL4-VP16 Luc 6.6
CCOC(=O)/C(C#N)=C/c1c[nH]c2ccccc12	SMARCA2 act 11 (no result: ALR H2O2 inh) | SMARCA2 act conf inactive | GAL4-VP16 Luc inactive
COc1ccc2c(c1)CNC2CS(=O)(=O)NCc1ccccc1 (stereo unspecified)	none (no result: Granule exo inh, ALR H2O2 inh, JMJD2C inh, MIN6 prolif, M18AAP inhibitor)
CCN(CC)CC(O)Cn1c2ccccc2c2ccccc21 (stereo unspecified)	none
CCOc1ccc(OCCC(=O)OCC(=O)Nc2cc(C)nn2-c2ccccc2)cc1	none (no result: M18AAP inhibitor)
O=C(COC(=O)c1ccc2[nH]c3c(c2c1)CCCC3)Nc1ccc(Cl)cc1Cl	none
Cc1ccc(-c2nnc(SCC(=O)Nc3ccc4c(c3)OCCO4)n2-c2ccc(C)cc2)cc1	none (no result: Granule exo inh, ALR H2O2 inh, JMJD2C inh, MIN6 prolif, M18AAP inhibitor)
COc1ccc(CN2C(=O)N3Cc4ccc(C)cc4C3CS2(=O)=O)cc1 (stereo unspecified)	none (no result: Granule exo inh, ALR H2O2 inh, JMJD2C inh, MIN6 prolif, M18AAP inhibitor)
Cc1ccsc1C(=O)OCC(=O)NCCC1=CCCCC1	SMARCA2 act 8.4 | SMARCA2 act conf 9.7 | GAL4-VP16 Luc inactive
CCCc1cc(=O)n2[nH]c(-c3ccc(Br)cc3)cc2n1	SMARCA2 act 8.2 | SMARCA2 act conf inactive | GAL4-VP16 Luc 9.2
